Pol beta inh – qHTS Assay for Inhibitors of DNA Polymerase Beta; 340,000 tested, 1.3% active; Potency, µM (highest dose often 114 µM), for the others: at the top dose activity change, negative = inhibition, hits mostly inhibitors; AID 485314, 2010; P06746; Pol beta primer extension/strand displacement, fluorescence kinetic; further: on the % scale 0 is the no-effect control and ±100 the full control effect
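Pol beta (10 nM) was preincubated with compound for 15 min at room temperature. The reaction was then started with 50 nM substrate and read immediately and after a further 10 min at room temperature.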
Pol kappa inh – qHTS for Inhibitors of Polymerase Kappa; Potency, µM (doses to about 107 µM), inactives show top-dose activity, negative = inhibition, actives largely listed as inhibitors; purified Pol kappa, fluorescent DNA synthesis assay, 10 min; 400,000 tested, 0.53% active; DNA polymerase kappa (Homo sapiens), Q9UBT6; further: on the % scale 0 is the no-effect control and ±100 the full control effect
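50 nM final substrate added after 15 min RT preincubation of 10 nM Pol kappa with compound; fluorescence read at 0 and 10 min.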
FEN1 inhibitor – qHTS Assay for the Inhibitors of Human Flap endonuclease 1 (FEN1); P39748; Recombinant FEN1 flap cleavage, fluorescence, 15 min; 390,000 tested, 0.35% active; Potency, µM (top dose mostly 114 µM), for inactives: at the top dose activity change, negative = inhibition, actives largely listed as inhibitors; further: on the % scale 0 is the no-effect control and ±100 the full control effect; nearly all actives have a fitted effect of over 65% in size
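Quantitative HTS format: each compound was titrated, incubated with 10 nM nuclease for 15 min at room temperature, then challenged with flap substrate at 50 nM final. Signal change over 15 min gave concentration–effect curves.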
WRN helicase inh – qHTS for Inhibitors of WRN Helicase; Bifunctional 3'-5' exonuclease/ATP-dependent helicase WRN (Homo sapiens), Q14191; WRN helicase unwinding, fluorescent forked duplex, kinetic; Potency, µM (series often up to 114 µM), for the others: at the top dose activity change, negative = inhibition, usual class: inhibitors; 360,000 tested, 0.46% active; AID 651768, 2012; further: on the % scale 0 is the no-effect control and ±100 the full control effect; nearly all actives have a fitted effect of over 55% in size
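Screening of the MLSMR collection measured strand separation of a quenched forked DNA duplex (100 nM) by 20 nM WRN with 2 mM ATP, all final. Compounds were preincubated with enzyme 15 min at room temperature.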
POLI inh – qHTS for Inhibitors of Polymerase Iota; DNA polymerase iota (Homo sapiens), Q9UNA4; Pol iota fluorescent replication assay, 10 min; Potency, µM (top dose mostly 115 µM), without a hit: at the highest dose activity, negative = inhibition, most hits filed as inhibitors; 390,000 tested, 1% active; AID 588590, 2011
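Pol iota at 10 nM preincubated 15 min with compounds at room temperature; reaction started with fluorescent substrate, 50 nM final. Fluorescence read kinetically at 0 and 10 min; buffer-only wells as negative control.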
Pol eta inh – qHTS for Inhibitors of Polymerase Eta; recombinant Pol eta, fluorescent DNA replication assay; Potency, µM (highest dose often 114 µM), without a hit: at the top dose activity change, negative = inhibition, most hits filed as inhibitors; DNA polymerase eta (Homo sapiens), Q9Y253; 390,000 tested, 1.2% active; further: on the % scale 0 is the no-effect control and ±100 the full control effect
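Pol eta (10 nM) was preincubated with compounds for 15 min at room temperature, after which fluorescent replication substrate (50 nM final) was added to start the reaction. Fluorescence was read kinetically at 0 and 10 min.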
Numbers without * were called inactive; [ ] = dose if it differs, or a comment. Only some compounds are listed: those with a hit (about 2.4% of all), similar ones and a draw of the others. The call rests on the fitted dose curve; in most records, active means well fitted curve in the direction sought with a large enough effect; inconclusive means small, poorly fitted or top-dose-only effect, or another doubt; inactive means no such curve, though single readings can be large; an effect the other way counts as inactive or inconclusive. Potency means the concentration at half of the fitted maximal effect.

Screening Cc1cc(=O)oc2cc(OCC(=O)N/N=C/c3ccccc3[N+](=O)[O-])ccc12 returned Pol beta inh 31.6µM*, Pol kappa inh inconclusive, FEN1 inhibitor inconclusive, WRN helicase inh inconclusive, POLI inh 28.2µM* and Pol eta inh inconclusive.
For Cn1c(/N=C/c2c(O)ccc3ccccc23)nc2ccccc21 the results were Pol beta inh 50.1µM*, Pol kappa inh -5.4%, FEN1 inhibitor inconclusive, WRN helicase inh 44.7µM*, POLI inh 7.94µM* and Pol eta inh 89.1µM*.
`CCCN1CNc2c(c(=O)[nH]c(=S)n2CCC(C)(C)C)C1` gave Pol kappa inh 1.4%, FEN1 inhibitor -25.0% and POLI inh 12.7%.
Screening CCC1CCCCN1C(=O)Cn1nc([N+](=O)[O-])c(Cl)c1C (configuration not stated) returned Pol beta inh 35.2%, Pol kappa inh inconclusive, FEN1 inhibitor -1.1%, WRN helicase inh -3.7%, POLI inh 89.1µM* and Pol eta inh 89.1µM*.
O=C(O)c1cc(N/N=C/c2cccs2)ccc1Cl was read as Pol beta inh 22.4µM*.
`Cc1cccc(C(=O)NC2(C(F)(F)F)N=C(c3ccccc3)N(C3CCCCC3)C2=O)c1` (configuration not stated) gave Pol beta inh 16.1%, Pol kappa inh 2.4%, FEN1 inhibitor -8.8%, POLI inh 10.4% and Pol eta inh -12.0%.
Screening CCCCC[C@H](O)/C=C/C=C\C/C=C\C/C=C\CCCC(=O)O returned Pol kappa inh 0.4%[19.4 µM].
For O=C1c2cccnc2C(=O)N1C1CCCCC1 the results were Pol beta inh 16.9%, Pol kappa inh 7.8%, FEN1 inhibitor -6.0%, WRN helicase inh 2.8%, POLI inh 7.7% and Pol eta inh -4.7%.
For Cc1ccc(-c2ccc(/C=N/NC(N)=S)o2)cc1 the results were Pol beta inh 3.0%, Pol kappa inh -8.7%, FEN1 inhibitor -11.8%, WRN helicase inh -27.0%, POLI inh 45.3% and Pol eta inh -9.6%.
O=C1CC(c2ccccc2)Cc2[nH]c(=O)c(C(=O)O)cc21 (configuration not stated) was read as Pol kappa inh 0.7%, FEN1 inhibitor 6.8% and POLI inh 27.0%.
For Cc1cc(C)cc(NC(=O)CSc2ccc(-c3ccco3)nn2)c1 the results were Pol beta inh -15.4%, Pol kappa inh -6.5%, FEN1 inhibitor -2.9%, WRN helicase inh -15.7%, POLI inh 42.6% and Pol eta inh -8.8%.
O=C(Cc1cccs1)Nc1nnc(SCc2ccc(Br)cc2)s1 was read as Pol beta inh 31.6µM*, Pol kappa inh inconclusive, FEN1 inhibitor -8.6%, WRN helicase inh -3.5%[11.6 µM], POLI inh inconclusive and Pol eta inh inconclusive.
For O=C(/C=C/c1ccco1)Nc1ccc2nc3n(c(=O)c2c1)CCCC3 the results were Pol beta inh -20.6%, Pol kappa inh -6.9%, FEN1 inhibitor -18.0%, WRN helicase inh -9.4%[11.6 µM], POLI inh 70.8µM* and Pol eta inh 16.5%.
For COc1cc2c(NC3CCN(C)CC3)nc(N3CCCCC3)nc2cc1OCCOCCN(C)C the results were Pol kappa inh -29.3%, FEN1 inhibitor inconclusive and POLI inh 50.1µM*.
For CCCCCCCCCC[n+]1ccc(/C=C/c2c[nH]c3ccccc23)cc1 the results were Pol kappa inh -6.6%, FEN1 inhibitor 89.1µM* and POLI inh 4.3%.
